SMILES strings stand for the structures. Values without a mark were called inactive. Results filed as inconclusive are left out. Calls of active or inactive are those of the source. Unless noted, calls come from the whole dose curve; as a rule, active = well fitted curve in the direction sought with a large enough effect; inconclusive = small, poorly fitted or top-dose-only effect, or another doubt; inactive = no such curve, though single readings can be large; an effect the other way counts as inactive or inconclusive. Where only a bound is given, the exact number is not on record here.

For test [1], the target named is Lysosomal acid glucosylceramidase (Homo sapiens) (UniProt P04062). The test can be described thus: Glucocerebrosidase-p2 (AID 348; in the data active = potency below about 10 µM; note: potency is the fitted concentration of half-maximal effect). The conditions noted are these: purified GBA, blue fluorogenic substrate, 40 min. Put shortly: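 Compounds titrated from 0.6 nM upwards against 0.2 nM enzyme in pH 5.9 citric acid/KH2PO4, taurocholate, tween-20; blue fluorogenic substrate 80 uM, 40 min room temperature, stopped and read Ex 365/Em 440 for AC50.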

A short description of test [2]: AP1 Signaling Pathway (AID 357; active = well fitted curve in either direction with a large enough effect, not every such curve was filed as active; note: % is set by controls: 0 for no effect and ±100 for the full control effect). The settings on record: ME-180 AP-1-bla reporter, EGF-induced, beta-lactamase ratio, 5 h; at 7.69 µM (top of the series) unless noted. Put shortly: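 Read-out was the 460nm/530nm emission ratio (excitation 405nm) after CCF4 loading for 2.5 hours at room temperature. Cells carried an AP-1-driven beta-lactamase reporter, were stimulated with EC50 EGF plus compound for 5 hours, and AC50 values came from titrations.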

A short description of test [3]: NFAT Signaling Pathway (AID 444; active = well fitted curve in either direction with a large enough effect, not every such curve was filed as active;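 note: carbachol stimulus at about its EC50 of 1 µM final; % is set by controls: 0 for no effect and ±100 for the full control effect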). The settings on record: Jurkat NFAT-bla M1, carbachol, beta-lactamase ratio, 5 h; at 7.69 µM (top of the series) unless noted. In outline:
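Read-out: CCF4 FRET ratio (460 nm/530 nm) after 1 h RT dye loading, used for %activity and AC50 from titration series. Cells: Jurkat NFAT-β-lactamase/M1 line, treated with compound plus 1 uM carbachol for 5 h, 37 °C.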

A short description of test [4]: Stat Signaling Pathway (AID 446; active = well fitted curve in either direction with a large enough effect, not every such curve was filed as active;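 note: ME-180 cervical cancer cells given 40 pM IL-6 alongside compound; SIE-controlled beta-lactamase reporter measured as 460/530 nm FRET emission ratio; % is set by controls: 0 for no effect and ±100 for the full control effect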). The settings on record: ME-180 SIE beta-lactamase reporter, IL-6 stimulated, 5 h; at 7.69 µM (top of the series) unless noted. In outline: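 ME-180 cells carrying a SIE-driven beta-lactamase reporter are stimulated with 40 pM IL-6 for 5 h at 37C in the presence of compound. The 460/530 nm FRET substrate ratio is read after 2.5 h at RT. Data are normalised to 300 pM IL-6 and to 125 nM JAK inhibitor controls.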

Test [5] addresses Glucocorticoid receptor (Homo sapiens) (UniProt P04150). The test can be described thus: GR-GFP Redistribution (AID 450;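 active = compounds whose dose series gives a full or clear partial fitted curve of increased nuclear translocation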; note: potency is the fitted concentration of half-maximal effect). The settings on record: U2OS GR-GFP nuclear translocation, laser cytometry, 2 h.
For test [6] the target is unchanged. The test can be described thus: GR-EFC Redistribution (AID 451; calls by dose curve; note: potency is the fitted concentration of half-maximal effect). The conditions noted are these: CHO-K1 GR-EFC translocation, beta-gal luminescence, 2 h. In outline: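 Translocation of GR-ED fusion to nuclear EA restores b-gal, read by luminescence after 1 h room-temperature detection. Engineered CHO-K1 biosensor cells, 1,000/well, exposed 2 h at 37 C to titrations up to 46 uM final.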

Test [7] has as its target Mitogen-activated protein kinase 10 (Mus musculus) (UniProt Q61831). The test can be described thus: JNK3 AlphaScreen Assay (AID 530; active = well fitted curve in either direction with a large enough effect, not every such curve was filed as active;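 note: kinase came from lysate of stimulated human HepG2 cells; signal reports phosphorylation of biotinylated GST-cJun 1-79 at Ser73 with 10 µM ATP; % is set by controls: 0 for no effect and ±100 for the full control effect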). Put shortly:
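Compound titrations were preincubated 15 minutes at room temperature with substrate, antibody and pre-activated JNK3-containing HepG2 lysate. Reactions were started with 10 uM ATP and stopped with EDTA-containing bead buffer for AlphaScreen detection.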

Test [8] concerns the target Dual specificity protein kinase CLK4 (Homo sapiens) (UniProt Q9HAZ1). The test can be described thus: qHTS Assay for Inhibitors of CDC-like Kinase 4 (ADP-FP Assay) (AID 1795). Note: potency is the fitted concentration of half-maximal effect; nearly all actives have a fitted effect of over 60% in size. In outline: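 Recombinant human Clk4 (6.25 nM) phosphorylated RS repeat peptide (100 uM) with 1 uM ATP in Tris pH 7.5/MgCl2/EGTA/DTT/Triton buffer for one hour. ADP was quantified by Transcreener competitive fluorescence polarization against an ADP calibration curve.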

In test [9] the target is Ubiquitin carboxyl-terminal hydrolase 1 (Homo sapiens) (UniProt O94782). The test can be described thus: Inhibitors of USP1/UAF1: Pilot qHTS (AID 504865).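 Note: rhodamine fluorescence freed from ubiquitin-rhodamine substrate followed over time; top concentration of the series differs between compounds; % is set by controls: 0 for no effect and ±100 for the full control effect; nearly all actives have a fitted effect of over 35% in size.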 Put shortly: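 USP1/UAF1 complex (1nM) preincubated with compound 15 min at room temperature, then Ub-Rho substrate (150nM final) added. Fluorescence read kinetically at 480/540 nm, 6 reads every 60 seconds. Buffer: 50mM HEPES pH 7.8, 0.5mM EDTA, 0.1 mg/ml BSA, 1mM TCEP, 0.01% Tween-20.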

Test [10] is described as follows: Primary qHTS for small molecule stabilizers of the endoplasmic reticulum resident proteome: Secreted ER Calcium Modulated Protein (SERCaMP) assay (AID 1508630). Note: % is set by controls: 0 for no effect and ±100 for the full control effect. Put shortly:
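GLuc-SERCaMP-expressing SH-SY5Y cells, pretreated 16 h with compound, are challenged with thapsigargin to empty ER calcium stores; after 4 h, coelenterazine is added directly to the medium and luminescence is imaged.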

The target in test [11] is Rap guanine nucleotide exchange factor 3 (Homo sapiens) (UniProt O95398). The test can be described thus: Confirmatory qHTS for agonist of cAMP-regulated guanine nucleotide exchange factor 3 (EPAC1) (AID 1645881).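 Note: EPAC1 catalysed release of BODIPY-GDP from Rap1B seen as fluorescence loss; 100% = effect of cAMP agonist control; nearly all actives have a fitted effect of over 75% in size.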
The target of test [12] is Rap guanine nucleotide exchange factor 4 (Homo sapiens) (UniProt Q8WZA2). The test can be described thus: Confirmatory qHTS for agonist of cAMP-regulated guanine nucleotide exchange factor 4 (EPAC2) (AID 1645884).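 Note: nucleotide exchange releases bodipy-GDP from Rap1 and this lowers its fluorescence; nearly all actives have a fitted effect of over 65% in size.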 Note: potency is the fitted concentration of half-maximal effect.
Test [13] has the same target. The test can be described thus: Confirmatory qHTS for antagonist of cAMP-regulated guanine nucleotide exchange factor 4 (EPAC2) (AID 1645885). Note: nearly all actives have a fitted effect of over 25% in size. Note: potency is the fitted concentration of half-maximal effect.
Test [14] deals with 3',5'-cyclic-AMP phosphodiesterase 4B (Homo sapiens) (UniProt Q07343). The test can be described thus: qHTS Assay for Inhibitors of PDE-IV (AID 607; active = well fitted activation curve with a large enough effect in the main read-out, with a control signal flat, not every such curve was filed as active; note: % of control where 0% means no effect). Put shortly:
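HEK293 ACTOne cells with CNG channel (1000/well), endogenous PDE4; membrane potential dye, compounds up to 22.9 uM final. Fluorescence Ex 535/Em 590; RO 20-1724 (100 uM final) as reference.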

The target in test [15] is Rap guanine nucleotide exchange factor 3 (Homo sapiens) (UniProt O95398). The test can be described thus: Confirmatory qHTS for antagonist of cAMP-regulated guanine nucleotide exchange factor 3 (EPAC1) (AID 1645880).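 Note: plate controls were DMSO only for no effect and full effect of the ATA control for full effect; nearly all actives have a fitted effect of over 55% in size.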 Put shortly: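 Nucleotide exchange uses 100 nM EPAC1, 250 nM RAP1B-BODIPY-GDP and 50 uM GDP, with compounds in a concentration-titration series. After 5 min at room temperature, fluorescence (480 nm ex/540 nm em) is read every 5 min for 30 min. Data are normalized to control ATA and DMSO.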

Test [16] concerns the target Cytochrome P450 1A2 (Homo sapiens) (UniProt P05177). The test can be described thus: p450-cyp1a2 (AID 410; calls by dose curve; note: potency is the fitted concentration of half-maximal effect;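 for activity change, negative = inhibition: -100% = full effect of reference inhibitor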). Put shortly:
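Luminescent readout of luciferin formed from Luciferin-ME by human CYP1A2; data normalized against complete inhibition by 57 uM furafylline. Enzyme 20nM, substrate 100uM at Km, 100mM KPO4 buffer, 60 min reaction at room temperature.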

Test [17] deals with Cytochrome P450 3A4 (Homo sapiens) (UniProt P08684). The test can be described thus: qHTS Assay for Activators of Cytochrome P450 3A4 (AID 885). Note: nearly all actives have a fitted effect of over 65% in size. In outline: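 Human CYP3A4 (20 nM) with Luciferin-PPXE at 25 uM (its KM) in 200 mM KPO4; 10 min compound preincubation, then NADPH regeneration and 60 min reaction at RT. Luciferin read by luminescence; normalized to 57 uM ketoconazole full inhibition.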

Chain of Lysosomal acid glucosylceramidase (Homo sapiens) (P04062 whole entry, looked up): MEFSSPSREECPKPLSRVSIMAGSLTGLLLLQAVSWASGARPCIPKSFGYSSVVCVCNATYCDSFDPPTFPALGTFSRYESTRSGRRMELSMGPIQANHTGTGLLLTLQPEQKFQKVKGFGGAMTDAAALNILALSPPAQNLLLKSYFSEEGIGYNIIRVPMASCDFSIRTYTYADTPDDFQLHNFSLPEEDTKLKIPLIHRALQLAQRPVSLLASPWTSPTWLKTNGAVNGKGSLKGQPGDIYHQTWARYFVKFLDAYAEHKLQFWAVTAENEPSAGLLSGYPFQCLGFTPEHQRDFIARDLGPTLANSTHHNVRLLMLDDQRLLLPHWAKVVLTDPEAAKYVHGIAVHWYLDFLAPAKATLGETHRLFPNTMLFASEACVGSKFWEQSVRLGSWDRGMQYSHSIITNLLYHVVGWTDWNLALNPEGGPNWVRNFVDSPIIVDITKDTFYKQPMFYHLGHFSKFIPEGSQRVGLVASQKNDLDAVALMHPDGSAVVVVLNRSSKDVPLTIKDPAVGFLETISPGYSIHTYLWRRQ
Chain of Cytochrome P450 1A2 (Homo sapiens) (P05177 whole entry, looked up): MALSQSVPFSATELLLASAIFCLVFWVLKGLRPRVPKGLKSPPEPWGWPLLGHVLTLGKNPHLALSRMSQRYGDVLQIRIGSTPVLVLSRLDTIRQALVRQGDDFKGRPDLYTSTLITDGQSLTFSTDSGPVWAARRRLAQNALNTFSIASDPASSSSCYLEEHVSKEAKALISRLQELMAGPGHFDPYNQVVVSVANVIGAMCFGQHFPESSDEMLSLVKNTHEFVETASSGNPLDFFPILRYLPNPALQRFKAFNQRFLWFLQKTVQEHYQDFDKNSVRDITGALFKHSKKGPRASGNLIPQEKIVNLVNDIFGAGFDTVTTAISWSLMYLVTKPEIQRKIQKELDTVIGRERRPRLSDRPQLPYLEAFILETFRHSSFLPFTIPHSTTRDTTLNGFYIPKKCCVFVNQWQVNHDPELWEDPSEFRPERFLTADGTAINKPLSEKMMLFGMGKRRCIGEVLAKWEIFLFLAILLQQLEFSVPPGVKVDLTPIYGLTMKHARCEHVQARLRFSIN
Chain of Glucocorticoid receptor (Homo sapiens) (P04150 whole entry, looked up, the tested form may be a part): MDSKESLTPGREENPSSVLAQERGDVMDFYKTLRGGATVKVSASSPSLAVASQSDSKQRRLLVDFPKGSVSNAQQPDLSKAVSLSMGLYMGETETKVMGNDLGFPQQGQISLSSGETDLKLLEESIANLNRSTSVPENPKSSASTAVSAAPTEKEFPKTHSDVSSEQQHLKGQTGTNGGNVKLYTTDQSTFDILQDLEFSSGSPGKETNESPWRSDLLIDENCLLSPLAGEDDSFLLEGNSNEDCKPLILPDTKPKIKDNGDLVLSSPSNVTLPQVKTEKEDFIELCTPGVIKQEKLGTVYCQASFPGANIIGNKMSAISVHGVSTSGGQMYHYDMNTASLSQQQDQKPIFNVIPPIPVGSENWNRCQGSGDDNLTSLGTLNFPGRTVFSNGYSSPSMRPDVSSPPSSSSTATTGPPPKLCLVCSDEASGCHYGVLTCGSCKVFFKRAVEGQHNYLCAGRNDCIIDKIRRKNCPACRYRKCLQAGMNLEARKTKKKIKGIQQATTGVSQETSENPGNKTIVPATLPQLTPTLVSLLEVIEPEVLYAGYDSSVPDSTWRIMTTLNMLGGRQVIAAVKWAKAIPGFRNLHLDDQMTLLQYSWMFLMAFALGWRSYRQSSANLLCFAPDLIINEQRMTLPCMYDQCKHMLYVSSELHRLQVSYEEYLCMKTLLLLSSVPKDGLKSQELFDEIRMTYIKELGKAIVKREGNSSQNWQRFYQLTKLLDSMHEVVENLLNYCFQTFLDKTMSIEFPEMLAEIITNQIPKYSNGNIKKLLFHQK
Chain of Rap guanine nucleotide exchange factor 3 (Homo sapiens) (O95398 whole entry, looked up): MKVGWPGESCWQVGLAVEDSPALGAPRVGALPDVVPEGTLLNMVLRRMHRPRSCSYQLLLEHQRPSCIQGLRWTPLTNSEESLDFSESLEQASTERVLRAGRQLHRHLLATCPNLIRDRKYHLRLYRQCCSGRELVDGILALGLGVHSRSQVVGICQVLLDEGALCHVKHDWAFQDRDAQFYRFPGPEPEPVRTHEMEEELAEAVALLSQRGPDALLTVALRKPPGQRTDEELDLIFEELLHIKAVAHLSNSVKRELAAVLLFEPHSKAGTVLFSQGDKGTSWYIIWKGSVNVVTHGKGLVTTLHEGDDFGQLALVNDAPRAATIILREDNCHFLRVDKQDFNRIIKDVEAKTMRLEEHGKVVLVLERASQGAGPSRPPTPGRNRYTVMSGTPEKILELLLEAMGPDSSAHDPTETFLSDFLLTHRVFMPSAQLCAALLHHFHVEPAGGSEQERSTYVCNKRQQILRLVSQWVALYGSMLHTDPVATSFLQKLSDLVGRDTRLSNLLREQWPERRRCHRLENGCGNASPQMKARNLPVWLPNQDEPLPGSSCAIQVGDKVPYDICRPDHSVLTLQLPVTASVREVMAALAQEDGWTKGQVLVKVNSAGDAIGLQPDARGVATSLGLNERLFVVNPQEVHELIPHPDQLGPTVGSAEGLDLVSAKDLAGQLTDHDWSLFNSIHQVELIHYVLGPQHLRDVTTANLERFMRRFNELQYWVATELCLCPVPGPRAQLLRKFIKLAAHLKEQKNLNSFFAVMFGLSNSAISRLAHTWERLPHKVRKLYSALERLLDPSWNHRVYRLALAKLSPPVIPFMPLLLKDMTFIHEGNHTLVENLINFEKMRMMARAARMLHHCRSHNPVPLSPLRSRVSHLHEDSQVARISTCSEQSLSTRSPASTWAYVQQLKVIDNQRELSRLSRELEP
Chain of 3',5'-cyclic-AMP phosphodiesterase 4B (Homo sapiens) (Q07343 whole entry, looked up): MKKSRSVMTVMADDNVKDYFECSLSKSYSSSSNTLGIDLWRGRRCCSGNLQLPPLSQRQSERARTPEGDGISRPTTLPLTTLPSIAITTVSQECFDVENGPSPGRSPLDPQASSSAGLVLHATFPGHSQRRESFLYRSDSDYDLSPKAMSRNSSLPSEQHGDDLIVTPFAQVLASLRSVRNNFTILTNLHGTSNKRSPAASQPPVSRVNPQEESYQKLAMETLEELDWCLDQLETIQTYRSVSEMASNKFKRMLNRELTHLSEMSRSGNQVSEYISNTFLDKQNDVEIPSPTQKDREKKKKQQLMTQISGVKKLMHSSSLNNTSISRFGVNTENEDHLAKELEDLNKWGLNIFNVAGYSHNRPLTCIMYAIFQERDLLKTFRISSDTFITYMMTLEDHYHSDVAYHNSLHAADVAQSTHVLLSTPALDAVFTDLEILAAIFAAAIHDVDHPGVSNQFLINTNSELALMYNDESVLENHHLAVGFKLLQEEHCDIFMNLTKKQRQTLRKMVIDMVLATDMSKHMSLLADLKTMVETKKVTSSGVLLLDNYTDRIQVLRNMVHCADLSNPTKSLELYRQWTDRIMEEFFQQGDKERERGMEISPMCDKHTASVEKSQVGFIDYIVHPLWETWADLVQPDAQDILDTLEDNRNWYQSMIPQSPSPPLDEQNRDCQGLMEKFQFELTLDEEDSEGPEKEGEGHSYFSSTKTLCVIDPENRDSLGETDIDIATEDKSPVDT
Chain of Rap guanine nucleotide exchange factor 4 (Homo sapiens) (Q8WZA2 whole entry, looked up): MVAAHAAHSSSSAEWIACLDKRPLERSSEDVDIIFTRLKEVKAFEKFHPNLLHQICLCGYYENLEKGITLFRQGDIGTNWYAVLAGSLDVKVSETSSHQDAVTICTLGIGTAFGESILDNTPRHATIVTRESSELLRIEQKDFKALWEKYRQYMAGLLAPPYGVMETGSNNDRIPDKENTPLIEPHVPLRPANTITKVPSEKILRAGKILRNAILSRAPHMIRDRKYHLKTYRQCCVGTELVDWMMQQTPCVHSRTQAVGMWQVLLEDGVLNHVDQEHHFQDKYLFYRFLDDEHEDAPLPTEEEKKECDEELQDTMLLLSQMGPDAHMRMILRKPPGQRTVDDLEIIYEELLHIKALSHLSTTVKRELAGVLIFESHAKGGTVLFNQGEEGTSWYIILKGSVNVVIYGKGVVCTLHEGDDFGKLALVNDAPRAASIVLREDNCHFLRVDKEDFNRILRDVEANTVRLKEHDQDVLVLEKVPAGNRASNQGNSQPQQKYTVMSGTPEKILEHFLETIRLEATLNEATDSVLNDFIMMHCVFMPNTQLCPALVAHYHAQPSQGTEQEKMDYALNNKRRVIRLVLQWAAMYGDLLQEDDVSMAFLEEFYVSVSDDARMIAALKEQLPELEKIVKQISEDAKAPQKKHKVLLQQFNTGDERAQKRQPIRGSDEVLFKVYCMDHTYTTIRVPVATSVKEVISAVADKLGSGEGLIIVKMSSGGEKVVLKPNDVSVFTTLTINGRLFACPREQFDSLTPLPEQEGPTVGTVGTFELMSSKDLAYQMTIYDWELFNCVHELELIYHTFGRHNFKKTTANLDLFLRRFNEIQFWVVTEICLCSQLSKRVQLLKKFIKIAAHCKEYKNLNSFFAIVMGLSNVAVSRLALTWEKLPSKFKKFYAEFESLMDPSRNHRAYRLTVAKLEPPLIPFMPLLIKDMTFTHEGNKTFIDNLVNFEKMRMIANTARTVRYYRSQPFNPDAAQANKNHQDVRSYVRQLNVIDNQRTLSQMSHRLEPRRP
Chain of Dual specificity protein kinase CLK4 (Homo sapiens) (Q9HAZ1 whole entry, looked up): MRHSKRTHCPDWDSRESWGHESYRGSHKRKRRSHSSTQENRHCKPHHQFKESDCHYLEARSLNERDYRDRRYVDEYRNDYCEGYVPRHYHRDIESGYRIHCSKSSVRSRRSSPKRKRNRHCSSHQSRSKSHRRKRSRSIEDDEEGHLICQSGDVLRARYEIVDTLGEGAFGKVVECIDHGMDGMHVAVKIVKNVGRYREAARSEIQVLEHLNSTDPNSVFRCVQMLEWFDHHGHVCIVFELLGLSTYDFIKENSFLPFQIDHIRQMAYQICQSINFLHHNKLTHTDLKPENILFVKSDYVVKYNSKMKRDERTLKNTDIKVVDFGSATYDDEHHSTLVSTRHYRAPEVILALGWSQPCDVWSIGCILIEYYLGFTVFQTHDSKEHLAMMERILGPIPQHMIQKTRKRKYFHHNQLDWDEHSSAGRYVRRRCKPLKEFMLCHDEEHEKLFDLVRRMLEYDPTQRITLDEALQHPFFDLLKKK

Take `COc1ccccc1-c1ccc2ncnc(N(C)Cc3ccco3)c2c1`: the Potency in [1] is more than 11.4 µM; in [5], more than 46 µM; in test [6], more than 46 µM; in test [8], 2.82 µM (active); in [13], 39.3 µM (active). For the same compound, the activity change, negative = inhibition in [2] is 10.4%; in [3] it was -26.4%. In addition, in test [4], the activity, negative = inhibition was -6.49%. Also, the Potency entry in test [7], in [9], in [11] and in test [12] was “inactive” in each case. In test [10], the result was inactive.

Regarding `COc1ccc(C(=O)N2CCC3(CC2)CN(c2cccc(-c4ccccc4)c2)C3)cc1`, the Potency in test [1] was more than 11.4 µM; in [6] it was more than 46 µM. The activity change, negative = inhibition in test [2] is -18.9%. Moreover, the activity, negative = inhibition in [4] is -19.1%. The Potency entry in [14], in test [15], in test [11], in test [12] and in test [13] was “inactive” in each case. In addition, the result in [10] was inactive.

In the case of `COc1cccc(Nc2ncc3ncc(=O)n(Cc4cccs4)c3n2)c1`, the Potency in [1] is more than 11.4 µM; in test [16], 1.58 µM (active); in test [5], more than 9.22 µM; in [6], more than 46 µM; in test [8], 0.501 µM (active). The Potency entry in test [7], in test [9], in [15], in [11] and in test [12] was “inactive” in each case. In test [10], the outcome was inactive.

In the case of `COc1ccc(-c2nc3cnc(Nc4ccccc4)nc3n(CCC#N)c2=O)cc1`, the Potency was more than 11.4 µM in [1], 0.501 µM (active) in [16], more than 46 µM in [6] and 70.6 µM (active) in test [12]. For the same compound, the activity change, negative = inhibition in [2] is -3.18%. Further, in test [4], the activity, negative = inhibition was -4.64%. Further, the Potency result in test [7], in test [15] and in test [13] was “inactive” each time. Besides, in [10], the result was inactive.

`COc1ccc(-n2c(=O)c(-c3cccs3)nc3cnc(Nc4cccc(OC)c4)nc32)cc1`: the results for the Potency in [1] and in [6] were more than 11.4 µM and more than 46 µM, respectively. Besides, the activity change, negative = inhibition in test [2] was -24.6%. For the same compound, the Potency result in test [16], in [7], in [17], in test [15] and in test [13] was “inactive” in each case. Besides, in [4], the activity, negative = inhibition is -11%. Further, the result in test [10] was inactive.

Consider `COCCn1c(=O)c(-c2cccs2)nc2cnc(Nc3ccccc3)nc21`, for which the Potency is more than 11.4 µM in test [1] and more than 9.22 µM in [5]. The activity change, negative = inhibition in test [2] was 5.47%. The activity, negative = inhibition in [4] is 14.8%. In addition, the Potency entry in test [7], in [15], in test [11] and in test [13] was “inactive” in each case. Besides, the result in test [10] was inactive.

For `Cn1c(=O)c(CCc2ccccc2)nc2cnc(Oc3ccccc3)nc21`, the values for the Potency in test [1], in test [5] and in [6] were more than 11.4 µM, more than 9.22 µM and more than 46 µM, respectively. For the same compound, the activity change, negative = inhibition in [2] was -15.2%; in [3], -7.88%. Further, the activity, negative = inhibition in test [4] was -2.24%. Also, the Potency result in [7], in test [14], in [15], in [11], in test [12] and in test [13] was “inactive” each time. Besides, the result in [10] was inactive.

As to `CN(C)c1ncc2nc(-c3cc(F)cc(F)c3)c(=O)n(Cc3cccs3)c2n1`, the Potency in [1] was more than 11.4 µM; in [16] it was 1.58 µM (active); in test [5], more than 9.22 µM; in test [6], more than 46 µM. The activity change, negative = inhibition in test [3] is 110% [activator] (active). Further, in [4], the activity, negative = inhibition was 190% [activator] (active). For the same compound, the Potency result in [14], in test [17], in [15], in test [11], in [12] and in test [13] was “inactive” each time. Further, the result in test [10] was inactive.

The values above are taken from PubChem BioAssay (NCATS).
